Laboratory results published in PubChem BioAssay (EPA / NIEHS).
Activity calls are given as the source filed them. The calls were made as follows: active = hit-call score of the fitted dose curve at least 0.9, where 1 is the maximum; inactive = score below 0.9.

Target: Transcriptional activator Myb (Homo sapiens) (UniProt P10242)
Assay: ATG_Myb_CIS: Attagene CIS-FACTORIAL HepG2 Assay for human Myeloblastosis (Myb) Proto-Oncogene Transcription Factor (AID 2282986)
Conditions: HepG2 Attagene CIS-FACTORIAL Myb reporter transcription; actives raise or lower the signal
How it was run: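 Reporter transcript levels, quantified by fluorescent RT-PCR and capillary electrophoresis, serve as the read-out. Transfected HepG2 cells carrying cis-promoter reporter units are dosed for 24 hours, and curves are fitted bidirectionally against DMSO controls.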

Sequence of Transcriptional activator Myb (Homo sapiens) (P10242 whole entry, looked up): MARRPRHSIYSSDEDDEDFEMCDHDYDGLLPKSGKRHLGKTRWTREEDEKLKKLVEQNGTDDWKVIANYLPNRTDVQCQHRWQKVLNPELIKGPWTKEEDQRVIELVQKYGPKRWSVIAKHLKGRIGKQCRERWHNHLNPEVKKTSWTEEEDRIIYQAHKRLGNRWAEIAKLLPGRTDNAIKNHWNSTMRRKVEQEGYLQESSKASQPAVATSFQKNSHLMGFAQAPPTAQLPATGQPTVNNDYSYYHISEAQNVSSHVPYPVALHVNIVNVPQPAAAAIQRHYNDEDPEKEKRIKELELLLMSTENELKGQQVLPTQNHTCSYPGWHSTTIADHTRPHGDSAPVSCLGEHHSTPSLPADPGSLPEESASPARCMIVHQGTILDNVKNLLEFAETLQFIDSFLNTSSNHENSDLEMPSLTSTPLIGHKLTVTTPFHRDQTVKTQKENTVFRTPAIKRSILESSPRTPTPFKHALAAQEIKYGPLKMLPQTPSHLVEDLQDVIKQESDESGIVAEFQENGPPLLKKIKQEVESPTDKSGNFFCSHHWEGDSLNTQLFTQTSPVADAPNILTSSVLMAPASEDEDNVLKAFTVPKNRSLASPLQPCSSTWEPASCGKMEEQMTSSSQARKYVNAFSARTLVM

**Q.** For `COS(=O)(=O)O`, which outcome is on record?
**A.** inactive

**Q.** Which outcome does the source give for `O=C(O)CCCCCCCCC(=O)O` here?
**A.** inactive

**Q.** Which outcome does the source give for `Oc1ccc2cc(SSc3ccc4cc(O)ccc4c3)ccc2c1` here?
**A.** inactive

**Q.** For `CC(C)(C)C1=CC(=O)C(C(C)(C)C)=CC1=O`, which outcome is on record?
**A.** inactive

**Q.** Which outcome does the source give for `COc1ccc(CCC(C)=O)cc1` here?
**A.** inactive

**Q.** For `CC(C)C[C@H](NC(=O)OCC1c2ccccc2-c2ccccc21)C(=O)O`, which outcome is on record?
**A.** inactive

**Q.** For `O=[N+]([O-])c1ccc(O)cc1C(F)(F)F`, which outcome is on record?
**A.** inactive

**Q.** For `O=C(O)c1ccc(O)cc1`, which outcome is on record?
**A.** inactive

**Q.** For `CC1C2CC(CC2C2CCCC(O)C2)C1(C)C` (configuration not stated), which outcome is on record?
**A.** inactive

**Q.** For `CC1(C)C2=CCCC(C)(C)[C@]23CC[C@H]1C3`, which outcome is on record?
**A.** inactive

**Q.** With `OCc1ccc(Cl)cc1Cl` as the molecule, how does the outcome read?
**A.** inactive

**Q.** With `CC1(C)COCN1` as the molecule, how does the outcome read?
**A.** inactive

**Q.** With `CCOC(=O)CN` as the molecule, how does the outcome read?
**A.** inactive

**Q.** Which outcome does the source give for `CCCCCCC(C)Nc1ccc(Nc2ccccc2)cc1` (configuration not stated) here?
**A.** inactive

Target: Nuclear respiratory factor 1 (Homo sapiens) (UniProt Q16656)
Sequence (Q16656 whole entry, looked up): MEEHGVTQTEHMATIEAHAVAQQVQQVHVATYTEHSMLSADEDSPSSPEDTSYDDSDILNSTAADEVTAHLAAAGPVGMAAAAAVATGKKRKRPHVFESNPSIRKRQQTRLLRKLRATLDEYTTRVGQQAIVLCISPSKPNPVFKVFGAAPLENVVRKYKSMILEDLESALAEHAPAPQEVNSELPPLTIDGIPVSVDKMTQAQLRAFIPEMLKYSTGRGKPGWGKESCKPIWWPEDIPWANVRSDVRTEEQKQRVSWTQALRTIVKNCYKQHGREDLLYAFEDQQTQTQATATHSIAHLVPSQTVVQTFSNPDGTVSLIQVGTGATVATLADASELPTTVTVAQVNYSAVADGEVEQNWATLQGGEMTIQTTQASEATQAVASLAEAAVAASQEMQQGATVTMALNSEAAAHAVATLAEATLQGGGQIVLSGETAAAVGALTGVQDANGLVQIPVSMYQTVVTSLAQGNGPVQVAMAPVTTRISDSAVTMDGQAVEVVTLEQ
Assay: ATG_NRF1_CIS: Attagene CIS-FACTORIAL HepG2 Assay for human Nuclear Respiratory Factor 1 (NRF1) Orphan Gene (AID 2282987)
Conditions: HepG2 NRF1 cis-element reporter, Attagene multiplex; actives raise or lower the signal
How it was run: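 Multiplexed cis-reporter assay, HepG2 cells, 24 h treatment. Total RNA → oligo(dT) RT → PCR with reporter-specific primers → 6-FAM primer extension → HpaI cut → CE. Bidirectional fit vs DMSO.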

**Q.** With `CCOC(=O)[C@@H](C)Oc1ccc(Oc2nc3ccc(Cl)cc3o2)cc1` as the molecule, how does the outcome read?
**A.** inactive

**Q.** Which outcome does the source give for `CCCCCCCCCCCCCCCC(=O)OC/C=C(C)/C=C/C=C(C)/C=C/C1=C(C)CCCC1(C)C` here?
**A.** inactive

**Q.** With `CSc1c(Cl)c(Cl)c(Cl)c(Cl)c1Cl` as the molecule, how does the AC50 read?
**A.** 169 µM (active)

**Q.** For `CC(C)(C)OC(=O)c1ccc(O)cc1`, which outcome is on record?
**A.** inactive

**Q.** For `Cc1cc(S(=O)(=O)O)ccc1N=Nc1c(O)ccc2ccccc12`, which outcome is on record?
**A.** inactive

**Q.** Which outcome does the source give for `C[C@H]1C[C@@H](O)CC(C)(C)C1` here?
**A.** inactive

**Q.** For `CCCCCCCCCCCCN1CCCCCC1=O`, which outcome is on record?
**A.** inactive

**Q.** Which outcome does the source give for `Cc1ccc(S(=O)(=O)Oc2ccc(N=Nc3ccc(-c4ccc(N=Nc5c(O)ccc6cc(S(=O)(=O)O)cc(S(=O)(=O)O)c56)c(C)c4)cc3C)cc2)cc1` here?
**A.** inactive

**Q.** Which outcome does the source give for `Cc1cc(CCC(=O)OCCOCCOCCOC(=O)CCc2cc(C)c(O)c(C(C)(C)C)c2)cc(C(C)(C)C)c1O` here?
**A.** inactive

**Q.** Which outcome does the source give for `C=CC(C)(O)CCC=C(C)C` (configuration not stated) here?
**A.** inactive

**Q.** With `C[Si](C)(C)O[Si](C)(C)C` as the molecule, how does the outcome read?
**A.** inactive

**Q.** For `CCCCC(CC)COC(=O)c1ccc(O)cc1` (configuration not stated), which outcome is on record?
**A.** inactive

**Q.** Which outcome does the source give for `CN(C)CCOc1ccc(/C(=C(/CCCl)c2ccccc2)c2ccccc2)cc1` here?
**A.** inactive

**Q.** Which outcome does the source give for `Nc1ccc2cc(S(=O)(=O)O)cc(O)c2c1N=Nc1ccccc1C(F)(F)F` here?
**A.** inactive

**Q.** With `CCc1cc(Cc2cc(CC)cc(C(C)(C)C)c2O)c(O)c(C(C)(C)C)c1` as the molecule, how does the outcome read?
**A.** inactive

**Q.** For `O=C(Nc1ccc([N+](=O)[O-])cc1)Nc1ccc([N+](=O)[O-])cc1` (tested in a mixture with another compound), which outcome is on record?
**A.** inactive

**Q.** With `O=C(Nc1ccc2c(c1)Cc1ccccc1-2)C(F)(F)F` as the molecule, how does the outcome read?
**A.** inactive

**Q.** For `COC(=O)c1ccc(OC)cc1`, which outcome is on record?
**A.** inactive

**Q.** With `CCCCCCC(O)CCCCCCCCCCC(=O)O` (configuration not stated) as the molecule, how does the outcome read?
**A.** inactive

**Q.** With `O=C(O)COCC(=O)O` as the molecule, how does the outcome read?
**A.** inactive

**Q.** Which outcome does the source give for `OCc1cccc(Oc2ccccc2)c1` here?
**A.** inactive

**Q.** For `CN(C)CCOC(C)(c1ccccc1)c1ccccn1` (configuration not stated), which outcome is on record?
**A.** inactive

**Q.** With `COS(=O)(=O)O` as the molecule, how does the outcome read?
**A.** inactive

**Q.** With `[Cl][Au]([Cl])[Cl]` as the molecule, how does the AC50 read?
**A.** 147 µM (active)

**Q.** For `O=C(O)CCCCCCCCC(=O)O`, which outcome is on record?
**A.** inactive

**Q.** Which outcome does the source give for `Oc1ccc2cc(SSc3ccc4cc(O)ccc4c3)ccc2c1` here?
**A.** inactive

**Q.** For `CC(C)(C)C1=CC(=O)C(C(C)(C)C)=CC1=O`, which outcome is on record?
**A.** inactive

**Q.** Which outcome does the source give for `COc1ccc(CCC(C)=O)cc1` here?
**A.** inactive

**Q.** Which outcome does the source give for `CC(C)C[C@H](NC(=O)OCC1c2ccccc2-c2ccccc21)C(=O)O` here?
**A.** inactive

**Q.** Which AC50 does the source give for `O=[N+]([O-])c1ccc(O)cc1C(F)(F)F` here?
**A.** 25.2 µM (active)

**Q.** For `O=C(O)c1ccc(O)cc1`, which outcome is on record?
**A.** inactive

**Q.** For `CC1C2CC(CC2C2CCCC(O)C2)C1(C)C` (configuration not stated), which outcome is on record?
**A.** inactive

**Q.** Which outcome does the source give for `CC1(C)C2=CCCC(C)(C)[C@]23CC[C@H]1C3` here?
**A.** inactive

**Q.** Which outcome does the source give for `OCc1ccc(Cl)cc1Cl` here?
**A.** inactive

**Q.** Which outcome does the source give for `CC1(C)COCN1` here?
**A.** inactive

**Q.** For `CCOC(=O)CN`, which outcome is on record?
**A.** inactive

**Q.** For `CCCCCCC(C)Nc1ccc(Nc2ccccc2)cc1` (configuration not stated), which outcome is on record?
**A.** inactive

**Q.** For `CC/C=C\CC/C=C/CO`, which outcome is on record?
**A.** inactive

Test system: not listed separately
Assay: ATG_NFI_CIS: Attagene CIS-FACTORIAL HepG2 Assay for human Nuclear Factor I (NFI) (AID 2282989)
Conditions: HepG2 cis-regulatory reporter, NFI response element transcription; actives raise or lower the signal
How it was run: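 Read-out: reporter mRNA via RT-PCR plus capillary electrophoresis with fluorescence detection. Transiently transfected HepG2 (endogenous TF activity on cis promoters), 24 h compound exposure; gain or loss of signal fitted against DMSO.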

**Q.** For `CCOC(=O)[C@@H](C)Oc1ccc(Oc2nc3ccc(Cl)cc3o2)cc1`, which outcome is on record?
**A.** inactive

**Q.** For `CCCCCCCCCCCCCCCC(=O)OC/C=C(C)/C=C/C=C(C)/C=C/C1=C(C)CCCC1(C)C`, which outcome is on record?
**A.** inactive

**Q.** With `CSc1c(Cl)c(Cl)c(Cl)c(Cl)c1Cl` as the molecule, how does the AC50 read?
**A.** 154 µM (active)

**Q.** For `CC(C)(C)OC(=O)c1ccc(O)cc1`, which outcome is on record?
**A.** inactive

**Q.** For `Cc1cc(S(=O)(=O)O)ccc1N=Nc1c(O)ccc2ccccc12`, which outcome is on record?
**A.** inactive

**Q.** With `C[C@H]1C[C@@H](O)CC(C)(C)C1` as the molecule, how does the outcome read?
**A.** inactive

**Q.** Which outcome does the source give for `CCCCCCCCCCCCN1CCCCCC1=O` here?
**A.** inactive

**Q.** With `Cc1ccc(S(=O)(=O)Oc2ccc(N=Nc3ccc(-c4ccc(N=Nc5c(O)ccc6cc(S(=O)(=O)O)cc(S(=O)(=O)O)c56)c(C)c4)cc3C)cc2)cc1` as the molecule, how does the outcome read?
**A.** inactive

**Q.** Which outcome does the source give for `Cc1cc(CCC(=O)OCCOCCOCCOC(=O)CCc2cc(C)c(O)c(C(C)(C)C)c2)cc(C(C)(C)C)c1O` here?
**A.** inactive

**Q.** With `C=CC(C)(O)CCC=C(C)C` (configuration not stated) as the molecule, how does the outcome read?
**A.** inactive

**Q.** Which outcome does the source give for `C[Si](C)(C)O[Si](C)(C)C` here?
**A.** inactive

**Q.** Which outcome does the source give for `CCCCC(CC)COC(=O)c1ccc(O)cc1` (configuration not stated) here?
**A.** inactive

**Q.** With `CN(C)CCOc1ccc(/C(=C(/CCCl)c2ccccc2)c2ccccc2)cc1` as the molecule, how does the outcome read?
**A.** inactive

**Q.** For `Nc1ccc2cc(S(=O)(=O)O)cc(O)c2c1N=Nc1ccccc1C(F)(F)F`, which outcome is on record?
**A.** inactive

**Q.** Which outcome does the source give for `O=C(Nc1ccc([N+](=O)[O-])cc1)Nc1ccc([N+](=O)[O-])cc1` (tested in a mixture with another compound) here?
**A.** inactive

**Q.** For `O=C(Nc1ccc2c(c1)Cc1ccccc1-2)C(F)(F)F`, which outcome is on record?
**A.** inactive

**Q.** For `COC(=O)c1ccc(OC)cc1`, which outcome is on record?
**A.** inactive

**Q.** With `CCCCCCC(O)CCCCCCCCCCC(=O)O` (configuration not stated) as the molecule, how does the outcome read?
**A.** inactive

**Q.** With `O=C(O)COCC(=O)O` as the molecule, how does the outcome read?
**A.** inactive

**Q.** For `CN(C)CCOC(C)(c1ccccc1)c1ccccn1` (configuration not stated), which outcome is on record?
**A.** inactive

**Q.** For `COS(=O)(=O)O`, which outcome is on record?
**A.** inactive

**Q.** Which outcome does the source give for `[Cl][Au]([Cl])[Cl]` here?
**A.** inactive

**Q.** For `O=C(O)CCCCCCCCC(=O)O`, which outcome is on record?
**A.** inactive

**Q.** With `Oc1ccc2cc(SSc3ccc4cc(O)ccc4c3)ccc2c1` as the molecule, how does the AC50 read?
**A.** 34.1 µM (active)

**Q.** Which outcome does the source give for `CC(C)(C)C1=CC(=O)C(C(C)(C)C)=CC1=O` here?
**A.** inactive

**Q.** With `COc1ccc(CCC(C)=O)cc1` as the molecule, how does the outcome read?
**A.** inactive

**Q.** Which outcome does the source give for `CC(C)C[C@H](NC(=O)OCC1c2ccccc2-c2ccccc21)C(=O)O` here?
**A.** inactive

**Q.** Which AC50 does the source give for `O=[N+]([O-])c1ccc(O)cc1C(F)(F)F` here?
**A.** 69.4 µM (active)

**Q.** Which outcome does the source give for `O=C(O)c1ccc(O)cc1` here?
**A.** inactive

**Q.** Which outcome does the source give for `CC1C2CC(CC2C2CCCC(O)C2)C1(C)C` (configuration not stated) here?
**A.** inactive

**Q.** With `CC1(C)C2=CCCC(C)(C)[C@]23CC[C@H]1C3` as the molecule, how does the outcome read?
**A.** inactive

**Q.** Which outcome does the source give for `OCc1ccc(Cl)cc1Cl` here?
**A.** inactive

**Q.** Which outcome does the source give for `CC1(C)COCN1` here?
**A.** inactive

**Q.** With `CCCCCCC(C)Nc1ccc(Nc2ccccc2)cc1` (configuration not stated) as the molecule, how does the outcome read?
**A.** inactive

**Q.** With `CC/C=C\CC/C=C/CO` as the molecule, how does the outcome read?
**A.** inactive
